Shown are actives, neighbours in structure and some others; about 9.8% of the full set was active somewhere.
HTT aggregate = reduces HttQ103-GFP aggregates in PC12 cells; Potency, µM (series often up to 46.1 µM), for the others: at the highest dose activity change, negative = inhibition, most hits filed as inhibitors; PC12 HttQ103-GFP aggregates, Acumen cytometry, 40 h; hit rate 1.1% among 220,000; AID 1688; active = well fitted curve in the direction sought with a large enough effect; inconclusive = small, poorly fitted or top-dose-only effect, or another doubt; inactive = no such curve, though single readings can be large; an effect the other way counts as inactive or inconclusive; also: potency is read from the fitted curve at half-maximal effect; % is scaled to controls: 0 for no effect and ±100 for the full control effect; nearly all actives have a fitted effect of over 60% in size
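Ecdysone-promoter PC12 model expressing HTT exon 1 Q103 fused to GFP, induced by tebufenozide at 100 nM final. Compounds titrated; aggregates sized 1–25 µm scored on a 488 nm laser cytometer.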
KDM4E inh = inhibitors of human JMJD2E histone demethylase. B2RXH2. JMJD2E catalytic domain, FDH-coupled NADH fluorescence (FDH is formaldehyde dehydrogenase). Potency, µM (highest dose often 57.1 µM), for inactives: at the highest dose activity change, negative = inhibition, actives largely listed as inhibitors. hit rate 1.6% among 230,000. AID 2147;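 also: potency is read from the fitted curve at half-maximal effect; 0% = wells with enzyme and -100% = buffer wells without enzyme; nearly all actives have a fitted effect of over 50% in size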
HTT ATP protect = cytoprotection in Huntington HTT-Q103 PC12 cell model | hit rate 0.14% among 230,000 | PC12 HTT-Q103 induced, cytoprotection, ATP luminescence, 40 h | AID 1471 | Potency, µM (doses to about 56.4 µM), for inactives: cytoprotection (ATP increase), usual class: activators; active = well fitted curve in the direction sought with a large enough effect; inconclusive = small, poorly fitted or top-dose-only effect, or another doubt; inactive = no such curve, though single readings can be large; an effect the other way counts as inactive or inconclusive; also: potency is read from the fitted curve at half-maximal effect; % of control where 0% means no effect; nearly all actives have a fitted effect of over 45% in size
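PC12 cells stably carrying ecdysone-inducible Htt exon 1 (Q103)–GFP were induced with 100 nM tebufenozide (final) alongside library compounds in a dose series. Cytoprotection was scored as retained ATP by ATPlite luminescence.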
ALDH1A1 block = ALDH1A1 (human) enzyme inhibition; hit rate 7.3% among 220,000; Potency, µM (doses to about 75.3 µM), for the others: top-dose activity, negative = inhibition, actives largely listed as inhibitors; Purified ALDH1A1, NADH fluorescence, propionaldehyde substrate;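 also: potency is read from the fitted curve at half-maximal effect; plate controls were no enzyme wells and a reference inhibitor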
CBFb-RUNX1 inh = CBF-beta/RUNX1 interaction disruption; 230,000 tested, under 10 active; Q01196+Q13951; Potency, µM (doses to about 59.8 µM), without a hit: at the highest dose activity, negative = inhibition, actives largely listed as inhibitors; AID 1477; AlphaScreen CBFb-His/RUNX1-biotin binding, biochemical; active = well fitted curve in the direction sought with a large enough effect; inconclusive = small, poorly fitted or top-dose-only effect, or another doubt; inactive = no such curve, though single readings can be large; an effect the other way counts as inactive or inconclusive; also: % of control where 0% means no effect
Target sequence (Q01196 whole entry, looked up): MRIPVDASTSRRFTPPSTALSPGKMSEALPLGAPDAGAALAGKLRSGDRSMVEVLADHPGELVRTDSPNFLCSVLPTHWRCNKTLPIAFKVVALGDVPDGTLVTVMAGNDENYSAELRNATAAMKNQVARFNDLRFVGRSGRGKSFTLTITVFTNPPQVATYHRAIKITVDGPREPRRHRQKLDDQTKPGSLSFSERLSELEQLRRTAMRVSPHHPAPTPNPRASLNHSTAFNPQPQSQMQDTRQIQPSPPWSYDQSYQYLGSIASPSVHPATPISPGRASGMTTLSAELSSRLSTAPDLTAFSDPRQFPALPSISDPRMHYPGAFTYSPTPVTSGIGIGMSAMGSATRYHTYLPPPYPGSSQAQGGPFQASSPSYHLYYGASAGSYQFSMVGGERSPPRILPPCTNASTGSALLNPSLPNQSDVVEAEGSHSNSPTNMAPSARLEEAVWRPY
Target sequence (Q13951 whole entry, looked up): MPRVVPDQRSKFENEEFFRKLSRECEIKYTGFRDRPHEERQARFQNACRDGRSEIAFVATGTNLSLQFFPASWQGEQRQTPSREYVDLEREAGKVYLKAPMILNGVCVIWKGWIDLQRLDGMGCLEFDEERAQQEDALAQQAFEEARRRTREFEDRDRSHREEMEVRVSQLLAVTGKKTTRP
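AlphaScreen proximity signal reports loss of binding between His-tagged CBF-beta and biotin-labelled RUNX1, each at 30 nM. Proteins are pre-associated for 20 minutes, compounds added for 15 minutes, then beads for 90 minutes, all at ambient temperature.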
HPGD block = inhibitors of human 15-hydroxyprostaglandin dehydrogenase (HPGD). Potency, µM, without a hit: at the top dose activity change, negative = inhibition, actives largely listed as inhibitors. AID 894. purified HPGD, NADH fluorescence kinetic, PGE2 substrate. hit rate 4.3% among 150,000. P15428; also: potency is read from the fitted curve at half-maximal effect; % is scaled to controls: 0 for no effect and ±100 for the full control effect
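NADH formation kinetics: reaction with 30 uM PGE2 and 1 mM NAD+ (final), 20 nM enzyme, Tris-HCl pH 8 with Tween 20, after 15 min compound preincubation at room temperature. Fluorescence change, last versus first of five reads.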
An asterisk follows results filed as active; u = inconclusive; x = not tested or not shown; ! = not confirmed by another sample; [ ] = dose if it differs, or a comment. Unless noted, calls follow the shape of the dose curve; as a rule, active = well fitted inhibition curve with a large enough effect (not every such curve was filed as active); inconclusive = small, poorly fitted or top-dose-only effect, or another doubt; inactive = no such curve, though single readings can be large or run the other way.

SMILES | HTT aggregate | KDM4E inh | HTT ATP protect | ALDH1A1 block | CBFb-RUNX1 inh | HPGD block
CNC(=O)c1c2c(nc3ccc(Br)cc13)CCCC2 | 11.0% | -5.9% | -17.0% | -8.7% | 5.5% | x
CCOC(=O)c1ccccc1NC(=O)CN(c1ccccc1)S(=O)(=O)N(C)C | -10.7% | -13.1% | 12.2% | 28.2µM* | 13.9% | -4.7%
O=C(CN1CCSC1=NCc1ccccc1)c1ccc(Cl)c(Cl)c1 | 2.8% | -0.6% | 24.9%[10 µM] | 12.6µM* | 0.6% | -14.3%
O=C(NC(=S)Nc1cccc(O)c1)c1ccco1 | -10.8%[9.22 µM] | -3.1% | 5.1%[10 µM] | u | -8.3% | x
O=C(Nc1ccccc1)N1CC[C@@]2(CCCN(C(=O)c3cccc(F)c3)C2)C1 | x | x | 13.9% | -3.2% | x | -0.8%
Cc1ccc(C)c(-n2nnnc2SCC(=O)NNC(=O)c2ccco2)c1 | 4.2%[9.22 µM] | 10.4% | 9.0%[10 µM] | 8.91µM* | 8.0% | x
COc1ccccc1Cn1c(=O)c2ccccc2n2c(Sc3ncnc4sccc34)nnc12 | u | 6.4% | 1.58µM* | u | 1.2% | -22.7%
COc1ccc(C(=O)NC(=S)N2CCCCC2)cc1 | 0.9% | 2.0% | 5.1% | 15.8µM* | 6.8% | 17.8µM*
COc1ccccc1NC(=O)N1CCCC(c2nc3c(nnn3Cc3ccc(C)cc3)c(=O)[nH]2)C1 (centres undefined) | 12.5% | -10.3% | -37.4% | u | -5.9% | x
O=C(N/N=C/c1ccc(Cl)cc1Cl)C1CCN(c2ncc(C(F)(F)F)cc2Cl)CC1 | -1.1% | 6.3% | 3.6% | 3.55µM* | 2.1% | -22.4%
CC1(C)OC(=O)C(=NNc2ccc(Br)cc2)C(=O)O1 | 23.7% | -0.3% | x | 12.6µM* | -14.7% | -15.2%
N#Cc1ccccc1OC[C@H](O)CNCCNC(=O)Nc1ccccc1 | x | 79.1% | 31.6µM* | -6.1% | 3.7%[21.7 µM] | -3.4%
COc1ccc(Nc2nc(N)c([N+](=O)[O-])c(N3CCOCC3)n2)cc1 | -6.6%[9.22 µM] | -2.2% | 1.8%[10 µM] | x | -4.9% | x
Cn1c(=N)c(S(=O)(=O)c2ccc(F)cc2)cc2c(=O)n3ccccc3nc21 | 7.5% | u | -23.1%[0.074 µM] | u | 1.1% | u
O=C(O)COc1ccccc1/C=N/NC(=O)CSc1nnc(SCc2ccccc2)s1 | 19.9%[9.22 µM] | -5.8% | 15.0%[10 µM] | x | 2.7% | x
Cc1ccc(NS(=O)(=O)c2ccc(Cl)c(C(=O)Nc3ccccc3-c3nc4ccccc4[nH]3)c2)cc1C | 11.2µM* | u | -27.3%[10 µM] | -95.6% | -9.5% | u
Cc1[nH]n(-c2ccccc2)c(=O)c1C(C[N+](=O)[O-])c1ccc(Br)cc1 (centres undefined) | -27.9% | u | -0.7% | 22.4µM* | -12.0% | u
COc1cccc(N2CCN(CC(=O)C34CC5CC(CC(C5)C3)C4)CC2)c1 | -0.3%[9.22 µM] | -2.2% | -7.0% | 15.8µM* | -3.9% | -7.5%
CC(=O)Nc1cccc2c1C(=O)N(c1ccc(OC(C)=O)cc1)C2=O | x | 10.0% | x | -0.1% | 1.3% | x
CCN(CC)C(=O)CSCc1cnn(-c2ccccc2)c1-n1cccc1 | u | -0.8% | -20.5%[10 µM] | 28.2µM* | 0.1% | -12.3%
Cc1nonc1CN(C)C(=O)CC1C(=O)NCCN1Cc1ccc(F)c(F)c1 (centres undefined) | 5.0%[9.22 µM] | -7.3% | 1.1%[10 µM] | 2.3% | 6.2% | x
CC/C=C\C/C=C\C/C=C\C/C=C\C/C=C\CCCC(=O)O | 1.5% | 8.7% | 5.7% | -7.6% | 4.4% | -7.2%
O=[N+]([O-])c1cccc(Cl)c1CSc1ccccn1 | 16.7% | u | -67.2% | 20µM* | 4.3% | x
CCc1ccc2nc(Nc3ccc(OC)cc3OC)c(C#N)cc2c1 | 16.9%[9.22 µM] | 2.2% | 38.3%[10 µM] | 9.5% | 21.1% | x
CCOC(=O)c1oc2ccccc2c1CN1CCN(C(=O)c2ccccc2)CC1 | 16.0% | 8.5% | -3.6%[10 µM] | 20µM* | -1.4% | 0.3%
SMILES | HTT aggregate | KDM4E inh | HTT ATP protect | ALDH1A1 block | CBFb-RUNX1 inh | HPGD block
Cc1ccc(CCN2CC(C(=O)NCc3ccco3)CC2=O)cc1 (centres undefined) | 9.0% | -8.6% | -10.1% | 28.2µM* | 0.3% | -12.5%
CCOC(=O)c1c(N)sc(C(=O)N2CCCCCC2)c1C | -21.9% | 5.6% | -23.9% | u | -0.1% | x
O=C(N/N=C/c1ccccc1O)C1SCCCS1 | u | 28.2µM* | -50.8% | u | -11.9% | x
COc1ccccc1/C=C/C1(C(=O)NC2CCCC2)CC(=O)N1c1ccc(F)cc1 (centres undefined) | 3.3% | -7.7% | -5.6%[1.9 µM] | 31.6µM* | 14.6% | -11.7%
O=C(NC(NC1CCS(=O)(=O)C1)C(=O)c1ccccc1)c1ccc(Cl)cc1 (centres undefined) | u | -13.6% | -8.8% | u | -5.3% | -15.7%
C[C@@](O)(CNS(=O)(=O)c1ccccc1)c1ccccc1 | x | x | 4.9%[10 µM] | -2.7%[13.5 µM] | x | -2.7%
CC(=O)Nc1nc(C(=O)O)cs1 | -3.5% | -24.7% | -9.3% | 0.5% | -8.5% | x
Cc1nccn1C[C@@H]1CCc2c(c3ccccc3n2C)C1=O | x | -0.1%[25.5 µM] | 5.7%[40.3 µM] | -2.1%[20.9 µM] | -0.9%[21.7 µM] | -9.3%
O=c1oc(-c2ccc(C(F)(F)F)cc2)nn1Cc1cc(Cl)ccc1O | x | x | x | x | 6.3% | x
O=C(O)c1ccc2cccnc2n1 | -14.3% | 22.4µM* | -29.6% | -10.6% | -2.7% | x
CC(C)N1CCC(=NNc2ccc(S(=O)(=O)N3CCOCC3)cc2[N+](=O)[O-])CC1 | 27.6% | u | 9.2%[10 µM] | 28.2µM* | -3.1% | -8.2%
CN(C)S(=O)(=O)c1cccc(NC(=S)NCCCn2ccnc2)c1 | -1.9% | -3.0% | -10.6% | -0.8% | 7.5% | x
CC(=O)N1CCC2(CC1)C/C(=N\NC(=S)Nc1ccc(C)cc1)c1cc(O)ccc1O2 | 2.8% | u | -11.4% | u | -25.5% | x
O=C(COC(=O)CNC(=O)c1ccc(Cl)cc1)Nc1ccc(Cl)cc1C(F)(F)F | 8.4% | 7.0% | 10.5%[1.9 µM] | 9.6% | 1.6% | 0.3%
CC1=CC(C)(C)Nc2cc(C)c(C)cc21 | -14.5% | 11.2µM* | 1.4% | u | -6.3% | u
CC(CC1C(C#N)=C(N)SC(N)=C1C#N)c1ccccc1 (centres undefined) | u | 22.4µM* | -17.6%[10 µM] | 10µM* | -1.0% | 14.1µM*
CCC(CC)c1nnc(NC(=O)Cc2ccccc2[N+](=O)[O-])s1 | 7.8%[9.22 µM] | -4.0% | -45.8% | 20µM* | 3.6% | x

High-throughput results from PubChem BioAssay.
